Measured values as given in PubChem BioAssay (NCI).
The panel holds about 83,000 compounds, 20% with a hit somewhere; the sample as a whole holds those more often.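 Activity criterion: percent growth below 10, measured after cells in 96-well plates were exposed to a single compound concentration for 48 hours.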 Unmarked numbers belong to inactive results. The source made the active and inactive calls.

Assays:
Test in all cases: NCI-60 one-dose screen, 48 h (100 = growth as untreated, 0 = no growth, -100 = all killed)
Conditions in all cases: 10 µM unless noted
RPMI-8226 leukemia = system: RPMI-8226 leukemia
OVCAR-8 ovarian = system: OVCAR-8 ovarian
OVCAR-5 ovarian = system: OVCAR-5 ovarian
OVCAR-4 ovarian = system: OVCAR-4 ovarian
SK-OV-3 ovarian = system: SK-OV-3 ovarian
IGROV1 ovarian = system: IGROV1 ovarian
OVCAR-3 ovarian = system: OVCAR-3 ovarian
HS 578T breast = system: HS 578T breast
NCI/ADR-RES ovarian = system: NCI/ADR-RES ovarian
T-47D breast = system: T-47D breast
BT-549 breast = system: BT-549 breast
MDA-MB-435 melanoma = system: MDA-MB-435 melanoma
SW-620 colon = system: SW-620 colon
MCF7 breast = system: MCF7 breast
HCT-116 colon = system: HCT-116 colon
HCC-2998 colon = system: HCC-2998 colon
KM12 colon = system: KM12 colon

Row | Structure (SMILES) | growth (RPMI-8226 leukemia) | growth (OVCAR-8 ovarian) | growth (OVCAR-5 ovarian) | growth (OVCAR-4 ovarian) | growth (SK-OV-3 ovarian) | growth (IGROV1 ovarian) | growth (OVCAR-3 ovarian) | growth (HS 578T breast) | growth (NCI/ADR-RES ovarian) | growth (T-47D breast) | growth (BT-549 breast) | growth (MDA-MB-435 melanoma) | growth (SW-620 colon) | growth (MCF7 breast) | growth (HCT-116 colon) | growth (HCC-2998 colon) | growth (KM12 colon)
1 | COc1ccc(C2=NN(c3ccc(S(N)(=O)=O)cc3)C(c3ccc(Cl)cc3)C2)c(O)c1 (centres undefined) | 4.28% (active) | 54.6% | 78.3% | 50.5% | 85.3% | 50.1% | 58.6% | 70.5% | 52.5% | 33.8% | 84.7% | 47.2% | 76.2% | 28.2% | 24.4% | 60.6% | 41.3%
2 | COc1ccc2oc(=O)cc(-c3c(C#N)c(N)n4nc(N)c(C#N)c4c3C#N)c2c1 | 110% | 111% | 96.8% | 111% | 93.2% | 94.4% | 91.9% | 104% | 104% | 84.1% | 89.3% | 113% | 98% | 105% | 108% | 96.6% | 99%
3 | CCOC(=O)c1ccc(Nc2ncnc3ccc(NC(=O)c4ccccc4)cc23)cc1 | 69.2% | 86.7% | 96.2% | 89.2% | 100% | 103% | 94.4% | -95% (active) | 86.8% | 65.6% | 86.5% | 91.1% | 96% | 75.7% | 91.4% | 97.3% | 75.2%
4 | CNCc1cccc2c1OCCOCCOCCN(CCN1CCOCC1)S(=O)(=O)c1ccc(cc1)-c1cnc(N)c(n1)C(=O)N2 | 54.8% | 62.2% | 119% | 54.8% | 17.3% | 47.9% | 49.4% | 47.5% | 108% | 101% | 22.3% | 47.3% | 43.4% | 37.8% | 35.9% | 48.2% | 37.5%
5 | CC[C@]12C=CCN3CC[C@@]4(c5cc(NC(=O)CCC(=O)O[C@H]6CC[C@H]7[C@@H]8CC[C@H]9CC(=O)CC[C@]9(C)[C@H]8CC[C@]67C)c(OC)cc5N(C)[C@H]4[C@@](O)(C(=O)OC)[C@@H]1OC(C)=O)[C@@H]32 | 45.2% | 75.9% | 104% | 60.7% | 98.6% | 69.6% | 73.2% | 75.5% | 72.9% | 46.4% | 58.6% | 76.5% | 85.6% | 48.2% | 47.5% | 97.5% | 74.2%
6 | COc1ccc(-c2nc(C#N)c(NCC(c3ccc(Cl)cc3)N3CCCCC3)o2)cc1 (centres undefined) | 85.6% | 101% | 96% | 87.5% | 109% | 85.8% | 95.1% | 97.3% | 87.1% | 94.8% | 106% | 77.1% | 97.5% | 80.6% | 80.5% | 107% | 84.9%
7 | C[C@H]1[C@H](C)CC[C@]2(C(=O)OCCCC[P+](c3ccccc3)(c3ccccc3)c3ccccc3)CC[C@]3(C)C(=CC[C@@H]4[C@@]5(C)CC[C@H](OC(=O)C(Cl)Cl)C(C)(C)[C@@H]5CC[C@]43C)[C@H]12 | -53.3% (active) | -36.8% (active) | -52.2% (active) | -12.1% (active) | -15.5% (active) | -51.8% (active) | -88.8% (active) | -20.1% (active) | 36.8% | -23.8% (active) | -87.1% (active) | -91.4% (active) | -71.3% (active) | -38.1% (active) | -89.2% (active) | -84.8% (active) | -85.7% (active)
8 | CCOC(=O)c1sc(/N=C2\NC(=O)/C(=C/c3ccc(N4CCN(C)CC4)cc3)S2)nc1C | 87.5% | 110% | 110% | 103% | 102% | 99.5% | 96.3% | 107% | 98.1% | 95.5% | 95% | 106% | 120% | 84% | 103% | 94.7% | 95.4%
9 | NS(=O)(=O)c1ccc(C2C3=C(CCCC3=O)OC3=C2C(=O)c2ccccc2C3=O)cc1 (centres undefined) | -35.8% (active) | -14.5% (active) | -53.1% (active) | -96.6% (active) | -23.9% (active) | -52.3% (active) | -66.1% (active) | -5.38% (active) | 56.9% | -50.7% (active) | -99.8% (active) | -93% (active) | -45.4% (active) | -61.5% (active) | -73.6% (active) | -61.4% (active) | -29.1% (active)
10 | COc1ccc(C(=O)c2cc(F)c(F)c(OC)c2F)cc1OC(=O)CCl | 37.2% | 51.1% | 103% | 81.7% | 45.9% | 43.7% | 13.7% | 65.4% | 14.3% | 44.1% | 36.3% | -27.7% (active) | 20.6% | 19.2% | 20.5% | 79.5% | 31.1%
11 | Nn1c(SCC(=O)Nc2ccc(Cl)cc2)nnc1-c1cc(F)c(Cl)cc1Cl | 76.8% | 89.9% | 66.5% | 85.9% | 89.9% | 89.9% | 84.2% | 99.7% | 93.5% | 67.3% | 114% | 97.3% | 92% | 72.3% | 83.1% | 93.2% | 72.8%
12 | Cc1cc2ccccc2c[n+]1CC(=O)c1ccc(-c2ccccc2)cc1 | 19.6% | 43.8% | 73.1% | 9.69% (active) | 64.1% | 49.2% | 31.9% | 83.5% | 101% | 38.2% | 53.3% | 66.3% | 48.5% | 29.3% | 28.4% | 61.8% | 56.7%
13 | N#Cc1ccc(C2C3=C(CCCC3=O)OC3=C2C(=O)c2ccccc2C3=O)cc1 (centres undefined) | 54.7% | 1.88% (active) | 126% | -2.83% (active) | 97.7% | 40% | -1.75% (active) | 90.8% | 6.19% (active) | 3.02% (active) | 91.9% | -77% (active) | 49.3% | 0.491% (active) | 6.16% (active) | 104% | 89.8%
14 | CC1(C)[C@@H](O)CC[C@]2(C)[C@H]3CC[C@@H]4[C@H]5[C@H](c6cn(-c7ccccc7)nn6)CC[C@]5(CO)CC[C@@]4(C)[C@]3(C)CC[C@@H]12 | 73.2% | 85.2% | 118% | 98.3% | 103% | 119% | 88.2% | 94.6% | 80.9% | 63.9% | 80% | 93.9% | 94.3% | 52.8% | 94.4% | 110% | 88%
15 | O=[N+]([O-])c1cccc(CN(Cc2cccc([N+](=O)[O-])c2O)c2ccccc2)c1O | 59.8% | 83.2% | 76.5% | 68% | 86.4% | 60.4% | 88.9% | 94.6% | 76% | 70.8% | 88.9% | 91.4% | 56.9% | 84.8% | 15.7% | 67.1% | 88.5%
16 | CC(C)(C)c1ccc(O)c(Cc2cc(C(C)(C)C)ccc2O)c1 | 47.7% | 90.3% | 120% | 95.6% | 102% | 101% | 103% | 93.3% | 100% | 78.6% | 113% | 107% | 105% | 72.5% | 88.6% | 103% | 100%
17 | CN(C)CCCn1c2c(c3cc(-c4ccco4)ccc3c1=O)C(=O)c1ccccc1-2 | 46.3% | 48% | 104% | 53% | 93.1% | 52.2% | 72% | 79.9% | 53.6% | 49.2% | 83.9% | 66.6% | 30.2% | -21.6% (active) | 26.6% | 71.7% | 44.4%
